Data published in ChEMBL document CHEMBL3433997, “St. Jude Leishmania screening dataset” (2016).
“And” between values parts separate entries of the source, which are not always exact repeats. Equal entries are not always repeated.

Key:
Assay type in all cases: functional
[1] = target: Solute carrier family 2, facilitated glucose transporter member 1 (Homo sapiens) (UniProt P11166); assay: ST_JUDE_LEISH: Cytotoxicity at 2uM final concentration against transgenic Leishmania Mexicana promastigotes LmGLUT1 that are glucose transport deficient and complemented with the human glucose transporter GLUT1. Activity is measured by DNA content using SYBR green in vitro
Solute carrier family 2, facilitated glucose transporter member 1 (Homo sapiens), sequence (P11166 whole entry): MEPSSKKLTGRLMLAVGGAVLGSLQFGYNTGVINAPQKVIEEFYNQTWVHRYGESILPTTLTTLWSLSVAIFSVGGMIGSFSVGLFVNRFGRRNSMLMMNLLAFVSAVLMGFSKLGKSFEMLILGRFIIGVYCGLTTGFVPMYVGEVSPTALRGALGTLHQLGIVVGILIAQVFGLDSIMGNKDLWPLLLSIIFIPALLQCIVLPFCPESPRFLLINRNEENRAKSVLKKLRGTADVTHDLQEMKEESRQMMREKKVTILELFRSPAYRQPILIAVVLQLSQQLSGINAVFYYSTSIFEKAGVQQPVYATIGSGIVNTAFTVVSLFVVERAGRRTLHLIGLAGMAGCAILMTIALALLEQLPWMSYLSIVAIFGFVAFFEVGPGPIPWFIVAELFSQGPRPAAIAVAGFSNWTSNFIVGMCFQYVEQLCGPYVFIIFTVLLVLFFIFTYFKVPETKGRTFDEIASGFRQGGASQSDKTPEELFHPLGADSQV

[2] = target: Hexose transporter 1 (Plasmodium falciparum) (UniProt O97467); assay: ST_JUDE_LEISH: Cytotoxicity at 2uM final concentration against transgenic Leishmania Mexicana promastigotes LmPfHT that are glucose transport deficient and complemented with the Plasmodium falciparum hexose transporter. Activity is measured by DNA content using SYBR green in vitro
[3] = target: Glucose transporter (Leishmania mexicana) (UniProt O61059); assay: ST_JUDE_LEISH: Cytotoxicity at 2uM final concentration against transgenic Leishmania Mexicana promastigotes LmGT2 that are glucose transport deficient and complemented with the L. Mexicana glucose transporter 2. Activity is measured by DNA content using SYBR green in vitro

SMILES	inhibition [1]	inhibition [2]	inhibition [3]
Cc1cccc(CN2CCC(Oc3ccc(NC(=O)c4cccs4)cc3Cl)CC2)n1	5.76%	3.92%	2.69%
CN1CCC(N2CCN(c3ccc4c(=O)nc(CCc5cccc(F)c5F)n(CC(=O)N(C)Cc5ccc(-c6ccc(C(F)(F)F)cc6)cc5)c4n3)CC2)CC1	-0.12%	0.33%	6.67%
COc1ccc(CNCc2cccc(-c3cccc(-c4nc5cc(C(F)(F)F)ccc5[nH]4)c3)c2)cc1	5.4%	4.65%	3.48%
CCCC(C)Nc1nc(C)cc(N[C@@H](CC(C)C)C(=O)NCc2cccc(F)c2)n1 (stereo partly drawn)	4.43%	5.69%	3.7%
Cc1nc(-c2nc(N3CCOCC3)ncc2-c2ccsc2)sc1C	-1.47%	-0.4%	1.4%
CC(C)(C)c1cc(NC(=O)c2ccc(Cl)c([N+](=O)[O-])c2)cc(C(C)(C)C)c1	6.54%	6.88%	6.21%
COc1cc(NC(=O)NC(CCN2CCC3(CCc4ccccc43)CC2)c2ccc(Cl)c(Cl)c2)cc(OC)c1OC (stereo not drawn)	0.41%	0.09%	-3.62%
CCCNCc1ccc(-c2ccc(CN(C(=O)c3nn(-c4ccccc4)nc3C)C3CCOCC3)cc2)nc1	-0.49%	-0.28%	-1.66%
C=CCn1cc(C2CCN(CCCCNC(=O)c3sc(-c4ccc(C(F)(F)F)cc4)nc3CO)CC2)c2cc(OC)ccc21	1.93%	3.91%	4.35%
CC1(C)N=C(N)N=C(N)N1OCC1COc2ccccc2O1 (stereo not drawn)	1.54%	0.64%	0.96%
Clc1ccc2c(NCc3ccccc3)ccnc2c1	1.8%	3%	-0.97%
COc1ccc2nccc([C@@H](O)CN3CCC(NCCOc4cccc(C(F)(F)F)c4)CC3)c2c1	9.63%	12.5%	0.73%
CC1(C)CCCC(=Cc2ccc(Br)cc2)C1(O)Cn1ccnc1 (stereo not drawn)	27.9%	20.9%	13.5%
NC(=O)c1sc(-n2cnc3ccccc32)cc1OCc1ccccc1[N+](=O)[O-]	8.87%	7.21%	6.48%
CC(C)(C)c1ccc(NC(=O)c2ccc(CN3CCCN(Cc4cccc(Cl)c4)CC3)cc2)cc1	4.39%	2.95%	1.91%
O=C(Nc1cccc(-c2cccc(-c3nc4cc(F)ccc4[nH]3)c2)c1)Nc1ccc2c(c1)OCO2	1.84%	4.87%	-1.13%
CN1CCN(c2cc(NC(=O)c3ccc(-c4ccc(Cl)cc4)cc3)ccc2Cl)CC1	-0.77%	-0.81%	-1.86%
Cc1nc(Nc2ccc(C)c(Cl)c2)c2c(C)noc2n1	5.28%	4.91%	4.71%
CN(C)CC(=O)Nc1cccc(Nc2nccc(NCC(O)c3ccccc3)n2)c1 (stereo not drawn)	1.36%	0.33%	-0.94%
CC(C)c1ccc(NC(=O)NC2CCN(CCCCCNC(=O)/C=C/c3ccc(Cl)c(Cl)c3)CC2)cc1	-0.71%	-0.91%	-0.17%
CCC(CO)NCC(O)Cn1c2ccc(Cl)cc2c2cc(Cl)ccc21 (stereo not drawn)	4.65%	5.96%	2.18%
O=C(Nc1cccc(CN2CCCN(Cc3cccnc3)CC2)c1)c1cc2ccccc2s1	4.38%	4.77%	-1.53%
CC1(C)N=C(N)N=C(N)N1OCc1ccc2ccccc2c1	8.29%	7.22%	6.67%
O=C(NC(Nc1ccc([N+](=O)[O-])cc1)C(Cl)(Cl)Cl)c1cccc(Cl)c1 (stereo not drawn)	4.07%	3.95%	3.37%

SMILES	inhibition [1]	inhibition [2]	inhibition [3]
CN1CCC(N(Cc2ccc(-c3cnc(NCc4ccccc4)nc3)cc2)S(=O)(=O)c2ccccc2)CC1	14%	12.1%	3.05%
COc1ccc(CCNc2nc(SCc3ccccc3Cl)nc3ccccc23)cc1OC	1.6%	3.03%	1.42%
Cc1ccc2nc(C)cc(N/N=C/c3cccc([N+](=O)[O-])c3)c2c1	4.41%	4.99%	1.37%
CC(Nc1nc(Nc2ccc(F)cc2)nc(SCC(N)=O)n1)c1ccccc1 (stereo not drawn)	0.82%	1.3%	0.81%
CN1CCC(NCc2cccc(-c3ccc(S(=O)(=O)NCc4ccccc4)c(F)c3)c2)CC1	2.09%	3.75%	4.35%
COc1ccc(CCNc2ccnc3cc(Cl)ccc23)cc1OC	2.61%	2.36%	0.21%
CC1=C(C(=O)Nc2ccccc2)C(c2ccc([N+](=O)[O-])cc2)n2ncc(C(=O)Nc3ccccc3)c2N1 (stereo not drawn)	14.2%	6.94%	5.18%
COCCN(C(=O)Cc1cccs1)C(C(=O)NCc1ccc(OC)cc1)c1ccc(C(C)C)cc1 (stereo not drawn)	2.96%	-3.02%	-0.76%
O=[N+]([O-])c1cccc(CNC2CCN(Cc3ccc4ccccc4c3)CC2)c1	19%	12.4%	10.9%
COc1ccc2ncc(F)c(C(O)CN3CCC(NCc4ccc5c(n4)NC(=O)CO5)CC3)c2c1 (stereo not drawn)	-0.67% and 5.77%	2.57% and 4.56%	-3.55% and 1.93%
O=C(NC1CCCCC1)C(c1cccs1)N(CCc1ccccc1)C(=O)c1ccco1 (stereo not drawn)	1.57%	1.89%	0.46%
N#Cc1ccc2c(c1)CN(CCC1CCC(NC(=O)c3cc4ccccc4cc3N)CC1)CC2 (stereo not drawn)	5.84%	5.45%	3.13%
COc1ccc(C=NN=c2cc(C)[nH]c3ccccc23)cc1OC	7.8%	9.53%	2.8%
COc1ccc(NC(=O)c2c(NC(=O)c3cccs3)sc3c2CCCC3)cc1	0.31%	2.45%	5.21%
CC1(C)CC(=O)c2c(O)cc(OCc3ccncc3)cc2O1	2.92%	0.56%	0.66%
COc1ccccc1CCNc1nc(C)cc(N[C@@H](CC(C)C)C(=O)NCc2cccs2)n1	6.71%	5.41%	4.04%
CCNc1cc(C(=O)N[C@@H](Cc2ccccc2)[C@H](O)CNCCC(C)c2ccccc2)cc(N2CCCC2=O)c1 (stereo partly drawn)	4.77%	5.96%	1.33%
CN1CCC(NCc2cccc(-c3ccc(S(=O)(=O)NCCN4CCCC4)s3)c2)CC1	4.8%	5.43%	0.76%
Cc1cccc2nc(-c3cccc(-c4cccc(CNCCc5cccn5C)c4)c3)[nH]c12	0.04%	2.29%	-0.27%
Cc1cc(N[C@@H](Cc2ccccc2)C(=O)NCc2cccc(F)c2)nc(NCCc2cccs2)n1	2.6%	2.99%	2.23%
Cc1nc(Nc2cc(Cl)ccc2O)nc(Nc2cc(Cl)ccc2O)c1[N+](=O)[O-]	4.36%	3.14%	1.45%
COC(=O)c1cccc(CNCc2ccc(-c3ccc(-c4nc5ccccc5[nH]4)s3)cc2)c1	9.31%	9.04%	9.28%
CCCCNC(=O)[C@H](CC1CCCCC1)NC(=O)c1ccc(O)c(-c2ccc(Cl)c(Cl)c2)c1	-0.2%	-1.98%	0.36%
CN(C)Cc1ccc(O)c(-c2ccc(C(C)(C)C)cc2)n1	-0.79%	0.1%	2.74%

SMILES	inhibition [1]	inhibition [2]	inhibition [3]
COc1cccc(NC(=O)c2cc([N+](=O)[O-])ccc2NC(=O)CN2CCc3ccccc3C2)c1	4.59%	0.9%	4.74%
O=C(/C=C/c1ccccc1F)NC1CCC(CCN2CCc3ccc(-c4cccnc4)cc3CC2)CC1 (stereo not drawn)	15.8%	15.8%	20.1%
N=C(N)Nc1nc(-c2cccc(NC(=O)NCc3cccc4ccccc34)c2)cs1	1.1%	-0.38%	0.66%
O=C(NC1CCCCN(Cc2ccccc2O)C1)c1cccc(C(F)(F)F)c1 (stereo not drawn)	2.43%	1.72%	-4.05%
COc1ccc(NC(=O)c2ccc(-c3nc(-c4ccccc4)cs3)cc2)cc1N1CCN(C)CC1	9.73%	8.4%	9.79%
COc1cc(Cc2cnc(N)nc2N)cc(OC(C)C)c1OC	-0.55%	0.72%	-0.54%
CC(C)Nc1nc(NCCc2c[nH]cn2)nc(NCc2ccc(Cl)c(Cl)c2)n1	3.82%	0.13%	-0.25%
Cc1cccc2nc(-c3ccc(-c4cccc(NC(=O)COc5ccccc5C(N)=O)c4)s3)[nH]c12	9.69%	9.14%	6.9%
COC(=O)c1ccccc1N1CCN(CCCCNC(=O)c2ccc(NC(=O)c3cc(Cl)cc(Cl)c3)cc2)CC1	3.86%	5.53%	3.09%
COc1ccc(C=NN=c2c3ccccc3[nH]c3ccccc23)c2ccccc12	6.42%	5.85%	5.05%
COc1ccc(CC(=O)NC(CCN2CCC3(CC2)CN(S(C)(=O)=O)c2ccccc23)c2ccc(Cl)c(Cl)c2)cc1OC (stereo not drawn)	3.24%	3.56%	2.27%
O=C(Nc1nc(-c2ccccn2)cc2ccccc12)c1cccc(Cl)c1	10.1%	9.58%	8.17%
CCOc1ccc(-c2cc3nc(C4CCNCC4)c(C(=O)Nc4ccc(C)cc4Cl)cn3n2)cc1	4.75%	-0.08%	1.29%
O=C(Nc1ccc(Cl)cc1Cl)N[C@H]1CCN(CCCCCNC(=O)C2CC2c2ccc(Cl)c(Cl)c2)C1 (stereo partly drawn)	3.75%	4.63%	4.05%
Cc1cc(NC(=O)NCCN2CCC(NS(=O)(=O)c3cccc(Br)c3)C2)c2ccccc2n1 (stereo not drawn)	1.93%	0.98%	0.42%
COCc1cccc(-c2cc(-c3ccc(S(C)(=O)=O)cc3)cnc2N)c1	-0.03%	-0.46%	-5.63%
COc1ccc(CNCc2ccccc2)cc1-c1cccc(S(=O)(=O)NCCN2CCCC2)c1	1.03%	1.05%	-3.15%
O=C(Nc1ccc(OCc2ccccc2)cc1)c1nc2ccccc2nc1Cl	1.33%	1.29%	1.34%
Cc1cccc2nc(-c3cccc(-c4ccc(NC(=O)c5cccc(C(N)=O)c5)cc4)c3)[nH]c12	1.01%	1.42%	1.38%
CC(C)COc1ccc(Cl)cc1Cc1ccc(-c2nc3cc(CCN4CCCC4)ccc3[nH]2)o1	0.75%	3.33%	2.08%
Fc1ccc(C=NN=c2cc[nH]c3ccc(C(F)(F)F)cc23)cc1	6.39%	6.15%	5.46%
O=C(N[C@@H](Cc1ccccc1)C(=O)NCc1cccc(C(F)(F)F)c1)c1ccc(O)c(-c2ccc(Cl)c(Cl)c2)c1	3.7%	0.97%	-2.02%
CC(C)NC(C)(C)CN(Cc1ccc(-c2ccc(C(F)(F)F)cc2)cc1)C(=O)Cn1c(CCc2cccc(F)c2F)nc(=O)c2ccccc21	0.37%	-0.61%	-0.1%
